Assay results taken from the supplement of paper PMC9694430.

Key:
Test in all cases: thermal shift delta Tm vs DMSO control; higher = stronger stabilization (binding)
Details in all cases: 12.5 µM; protein concentration 2 µM
LOC_OS04G57630-cb004 = test system: LOC_OS04G57630-cb004
Method in brief: (§1)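 Rice kinase domain constructs, made in E. coli and purified, were placed in 96-well plates at 2 μM in 19.5 μl of 100 mM potassium phosphate pH 7.5, 150 mM NaCl, 10% glycerol and 5 × SYPRO Orange, with compound in DMSO. A temperature ramp from 25°C to 95°C at 0.05°C/s was used for differential scanning fluorimetry. The melting temperature shift is a triplicate mean compared with DMSO-only protein, derived from Boltzmann fits.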

LOC_OS05G07850-cb002 = test system: LOC_OS05G07850-cb002
Method in brief: as §1

LOC_OS05G16824-cb004 = test system: LOC_OS05G16824-cb004
Method in brief: as §1

LOC_OS05G28520-cb001 = test system: LOC_OS05G28520-cb001
Method in brief: as §1

LOC_OS05G30820-cb001 = test system: LOC_OS05G30820-cb001
Method in brief: as §1

LOC_OS05G43570-cb004 = test system: LOC_OS05G43570-cb004
Method in brief: as §1

LOC_OS06G16330-cb003 = test system: LOC_OS06G16330-cb003
Chain of LOC_OS06G16330-cb003 (as listed by the source): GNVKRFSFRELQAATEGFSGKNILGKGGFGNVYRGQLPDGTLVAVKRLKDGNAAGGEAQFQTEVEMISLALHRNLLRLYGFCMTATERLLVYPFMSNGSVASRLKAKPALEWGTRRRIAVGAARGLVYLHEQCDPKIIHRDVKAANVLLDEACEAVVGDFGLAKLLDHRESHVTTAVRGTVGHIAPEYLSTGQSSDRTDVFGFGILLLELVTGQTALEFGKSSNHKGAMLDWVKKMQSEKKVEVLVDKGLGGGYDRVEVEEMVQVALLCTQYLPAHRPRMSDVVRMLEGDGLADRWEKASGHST
Method in brief: as §1

LOC_OS06G22820-cb001 = test system: T1, LOC_OS06G22820-cb001
T1 sequence (whole entry): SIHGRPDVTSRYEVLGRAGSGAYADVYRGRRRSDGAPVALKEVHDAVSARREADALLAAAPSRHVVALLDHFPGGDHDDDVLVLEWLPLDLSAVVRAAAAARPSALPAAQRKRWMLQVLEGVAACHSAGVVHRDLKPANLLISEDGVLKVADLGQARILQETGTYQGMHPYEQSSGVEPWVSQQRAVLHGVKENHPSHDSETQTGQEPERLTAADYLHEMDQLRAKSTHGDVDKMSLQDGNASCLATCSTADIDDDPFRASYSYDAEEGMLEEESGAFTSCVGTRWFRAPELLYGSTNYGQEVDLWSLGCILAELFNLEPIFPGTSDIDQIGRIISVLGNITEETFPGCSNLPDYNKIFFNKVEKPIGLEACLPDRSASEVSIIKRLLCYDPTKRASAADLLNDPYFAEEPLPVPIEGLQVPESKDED
Method in brief: as §1

LOC_OS07G06570-cb004 = test system: LOC_OS07G06570-cb004
Method in brief: as §1

LOC_OS07G07230-cb001 = test system: LOC_OS07G07230-cb001
Method in brief: as §1
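Further: purified Escherichia coli-expressed rice kinase domain construct.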

SMILES | thermal shift delta Tm (LOC_OS04G57630-cb004) | thermal shift delta Tm (LOC_OS05G07850-cb002) | thermal shift delta Tm (LOC_OS05G16824-cb004) | thermal shift delta Tm (LOC_OS05G28520-cb001) | thermal shift delta Tm (LOC_OS05G30820-cb001) | thermal shift delta Tm (LOC_OS05G43570-cb004) | thermal shift delta Tm (LOC_OS06G16330-cb003) | thermal shift delta Tm (LOC_OS06G22820-cb001) | thermal shift delta Tm (LOC_OS07G06570-cb004) | thermal shift delta Tm (LOC_OS07G07230-cb001)
CCCS(=O)(=O)Nc1ccc(F)c(C(=O)c2c[nH]c3ncc(-c4ccc(Cl)cc4)cc23)c1F [Vemurafenib (PLX4032, RG7204)] | 0.61 °C | 10.3 °C | -0.4 °C | 1.63 °C | 0.58 °C | 1.69 °C | 8.05 °C | 1.99 °C | 2.33 °C | 0.34 °C
CN1CCN(Cc2ccc(NC(=O)Nc3ccc(Oc4ccnc(N)n4)cc3)cc2C(F)(F)F)CC1 | 6.19 °C | 11.9 °C | -5.04 °C | 0.9 °C | 0.74 °C | 1.72 °C | 5.38 °C | 0.66 °C | 0.91 °C | -1.04 °C
O=C(/C=C/c1ccc(O)c(O)c1)c1ccc(O)cc1O [Butein] | 2.45 °C | 8.49 °C | 4.48 °C | 1.45 °C | 0.81 °C | 1.93 °C | 4.87 °C | 2.16 °C | 1.46 °C | 0.82 °C
COc1cc2nccc(Oc3ccc(NC(=O)Nc4cc(C)on4)c(Cl)c3)c2cc1OC [Tivozanib (AV-951)] | 3.28 °C | 9.77 °C | 2.86 °C | 2.41 °C | 0.62 °C | 0.21 °C | 10.8 °C | 0.55 °C | 0.52 °C | -0.04 °C
O=C1NC(=O)/C(=C/c2cccc(C(F)(F)F)c2)S1 | 0.39 °C | 1.33 °C | -0.21 °C | 0.59 °C | 0.46 °C | 0.27 °C | 0.26 °C | 0.44 °C | 0.68 °C | 0.58 °C
CCn1c(=O)c(-c2cc[nH]n2)cc2c(C)nc(N)nc21 | 0.11 °C | 3 °C | -1.71 °C | 0.22 °C | 0.35 °C | -0.07 °C | 0.86 °C | 0.06 °C | 0.51 °C | 0.61 °C
CN(C)Cc1cccc(N=C(c2ccccc2)c2c(O)[nH]c3cc(C(=O)N(C)C)ccc23)c1 | 0.46 °C | 5.73 °C | 3.8 °C | -0.08 °C | 0.49 °C | 0.76 °C | 0.77 °C | 0.98 °C | 0.59 °C | -0.37 °C
CCn1c(C(=O)N(C2CC2)C2CC2)cc2c3c(ncn3C)c(Nc3cc(C)n(C)n3)nc21 | 0.17 °C | 6.42 °C | 2.92 °C | 0.88 °C | 0.47 °C | 0.51 °C | 2.11 °C | 0.64 °C | 1.49 °C | 0.76 °C
CN1CCC(CNc2ccc3ncc(-c4cccc(OC(F)(F)F)c4)n3n2)CC1 [SGI-1776 free base] | 1.46 °C | 12 °C | 3.25 °C | 0.98 °C | 0.86 °C | 0.36 °C | 3.37 °C | 0.41 °C | 0.32 °C | 0.72 °C
Fc1ccc2[nH]ccc2c1-c1nc(N2CCOCC2)c2sc(CN3CCN(CC4CC4)CC3)cc2n1 | -0.15 °C | 2.07 °C | -1.52 °C | 0.19 °C | 0.44 °C | 0.12 °C | -0.11 °C | 0.53 °C | 0.96 °C | 0.95 °C
N#Cc1cccc(-c2c[nH]c3ncnc(N4CCOCC4)c23)c1 | 0.05 °C | 12.3 °C | 1 °C | 0.3 °C | 0.46 °C | 0.26 °C | 3.82 °C | 0.53 °C | 0.63 °C | 0.58 °C
O=C(O)CCC(=O)Nc1ccc(Br)cn1 [Bikinin] | 0.15 °C | 0.5 °C | 0.58 °C | 0.89 °C | 0.45 °C | 0.76 °C | 0.72 °C | 0.48 °C | 0.42 °C | -0.18 °C
C=C[C@@](C)(/C=C/c1ccc(O)cc1)CCC=C(C)C [Bakuchiol] | 0.09 °C | 0.26 °C | -1.27 °C | 0.19 °C | 0.04 °C | 0.47 °C | -0.03 °C | 0.41 °C | 0.83 °C | 0.15 °C
Cc1cc(Nc2cc(Cl)nc(Oc3ccc([N+](=O)[O-])cc3)n2)n[nH]1 [Autophinib] | -0.11 °C | 0.97 °C | -0.37 °C | 0.34 °C | 0.1 °C | 0.13 °C | 0.35 °C | 0.51 °C | 1.89 °C | 0.73 °C
OC(c1cc(-c2ccc(Cl)cc2)nc2ccccc12)C1CCCCN1 (stereo not given) [Vacquinol-1] | 0.38 °C | 3.49 °C | 1.23 °C | 0.66 °C | 0.43 °C | 0.64 °C | 0.55 °C | 0.46 °C | 0.14 °C | -0.36 °C
O=c1c(O)c(-c2cc(O)c(O)c(O)c2)oc2cc(O)cc(O)c12 [Myricetin] | 0.92 °C | 4.43 °C | 1.57 °C | 0.55 °C | 0.97 °C | 1.55 °C | 6.62 °C | 1.33 °C | -1.03 °C | 0.47 °C
CN(C)C/C=C/C(=O)Nc1cc2c(Nc3ccc(F)c(Cl)c3)ncnc2cc1O[C@H]1CCOC1 [Afatinib (BIBW2992) Dimaleate] | 1.02 °C | 7.65 °C | -0.29 °C | 0.44 °C | 0.24 °C | 0.46 °C | 2.05 °C | 0.61 °C | 1.27 °C | 0.08 °C
Cc1ccc(-n2nc(C(C)(C)C)cc2NC(=O)NCc2cc(F)ccc2Oc2ccc3c(cnn3CCO)c2)cc1 [Pexmetinib (ARRY-614)] | 5.61 °C | 7.46 °C | -1.5 °C | 0.41 °C | 0.66 °C | 0.54 °C | 3.89 °C | 0.91 °C | 0.14 °C | -0.6 °C
CC(C)(C)NS(=O)(=O)c1cncc(-c2cc(F)c3nc(N)nn3c2)c1 | 0.3 °C | 1.74 °C | 0.61 °C | 0.78 °C | 0.53 °C | 0.59 °C | 0.88 °C | 0.87 °C | 1.73 °C | 0.06 °C
